Hits are enriched below; roughly 19% of the tested compounds scored in any of these assays.
ELG1 repair inh: inhibitors of ELG1-dependent DNA repair in HEK293T cells; HEK293T ELG1-luciferase reporter, luminescence, 16 h; DNA damage induced by 5-fluorouridine; Potency, µM (titrated, usually from 46.1 µM), for inactives: at the highest dose activity change, negative = inhibition, actives largely listed as inhibitors; 2.3% of 330,000 active; AID 504467; also: potency is read from the fitted curve at half-maximal effect; nearly all actives have a fitted effect of over 55% in size
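Cells (2,000 per well) received 5-fluorouridine plus test compound or DMSO and were incubated 16 hr at 37 °C, 5% CO2. Luciferase activity was read by luminescence 30 min after ONE-Glo addition; signal suppression marked inhibition of damage-induced ELG1 function.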
IL1B secr inh: inflammasome signaling inhibition, IL-1 beta readout | activity change, % at 57.5 µM | THP-1 LPS/ATP IL-1B secretion, AlphaLISA, 16 h; active compounds read low | 4.7% of 360,000 active | AID 743279; in the data active = activity change below about -50%; inconclusive = mostly about -30% to -49%
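Secreted IL-1B measured by AlphaLISA bead assay after 16 h compound exposure of THP-1 cells; compounds (final up to 57.5 uM) added 1 h before LPS (250 ng/mL) and ATP (1.25 mM) stimulation; lower signal means less secretion.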
HT1080 IDH1KD tx: kills HT-1080 cells with IDH1 knockdown; HT-1080 IDH1 knockdown viability, ATP luminescence, 48 h; Potency, µM (highest dose often 46.1 µM), without a hit: top-dose activity, negative = toxicity, most hits filed as cytotoxic; 2% of 360,000 active;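 also: potency is read from the fitted curve at half-maximal effect; 0% = DMSO wells and -100% = cell-free medium wells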
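IDH1KD HT-1080 cells, 750/well, RPMI + 5% FBS; compound pinned after 2 h settling; 48 h, 37 °C; CellTiter-Glo luminescence; % activity normalised to DMSO and no-cell wells; curves fitted, classed by r2 and efficacy.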
TDP1 cell noCPT: qHTS for Inhibitors of human tyrosyl-DNA phosphodiesterase 1 (TDP1): qHTS in cells in absence of CPT; 15% of 420,000 active; Potency, µM (top dose mostly 46.2 µM), without a hit: at the highest dose activity change, negative = growth inhibition, usual class: inhibitors; DT40 Tdp1-/- hTDP1 cells, no CPT, ATP luminescence, 48 h; also: potency is read from the fitted curve at half-maximal effect; nearly all actives have a fitted effect of over 55% in size
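Chicken DT40 Tdp1-/- cells stably complemented with human TDP1 were seeded at 400 cells/well with DMSO in place of 20 nM camptothecin. After compound pinning, cells grew at least 48 hr at 37 °C; viability read by CellTiter-Glo luminescence.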
HT1080NT lethal: kills 2HG-producing HT-1080-NT fibrosarcoma cells; HT-1080-NT fibrosarcoma viability, CellTiter-Glo ATP luminescence, 48 h; Potency, µM (doses to about 46.1 µM), without a hit: at the highest dose activity, negative = less viability, usual class: cytotoxic; 1.6% of 360,000 active; AID 686970;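 also: NT is the 2HG producing partner of a matched IDH1 knockdown line; potency is read from the fitted curve at half-maximal effect; 0% = DMSO-treated cells and -100% = media-only wells without cells; nearly all actives have a fitted effect of over 55% in size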
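Fibrosarcoma NT cells, 750 per well in 5% FBS RPMI, were exposed to compound for 48 hours. Viability: CellTiter-Glo luminescence.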
DT40 TDP1 CPT: growth inhibition of DT40 Tdp1-/-;hTDP1 cells with camptothecin (screen for TDP1 inhibitors). chicken DT40 Tdp1-/-;hTDP1 cells + 20 nM CPT, ATP luminescence, 48 h. Potency, µM (series often up to 46.2 µM), inactives show at the highest dose activity change, negative = growth inhibition, hits mostly inhibitors. 12% of 420,000 active. AID 686979; also: potency is read from the fitted curve at half-maximal effect; nearly all actives have a fitted effect of over 55% in size
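Chicken DT40 Tdp1-/- cells complemented with human TDP1, 400 cells/well, exposed to compounds plus 20 nM camptothecin for at least 48 h at 37 C; viability read as ATP content by CellTiter-Glo luminescence.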
* marks the source's active call; other numbers are inactive results; ? = inconclusive; / = no result given; [ ] = remark or other dose. Unless noted, calls follow the shape of the dose curve; as a rule, active = well fitted curve in the direction sought with a large enough effect; inconclusive = small, poorly fitted or top-dose-only effect, or another doubt; inactive = no such curve, though single readings can be large; an effect the other way counts as inactive or inconclusive. Unless noted, % is scaled to controls: 0 for no effect and ±100 for the full control effect.

SMILES	ELG1 repair inh	IL1B secr inh	HT1080 IDH1KD tx	TDP1 cell noCPT	HT1080NT lethal	DT40 TDP1 CPT
CCOC(=O)c1cnn(-c2ccc(NS(=O)(=O)c3ccc(Cl)cc3)cc2)c1C(F)(F)F	23µM*	-3	?	?	?	?
Nc1ccn(Cc2ccc(F)cc2)n1	7%	22	9%	4%	10%	-1%
COc1ccc(NC(=O)N2CCC3(CC2)CCN(S(=O)(=O)c2ccccc2)CC3)cc1	/	/	/	?	/	-8%
COC(CNC(=O)c1cnn2c(C)c(Cc3ccccc3)c(C)nc12)OC	?	?	-9%	16µM*	-2%	?
COC(=O)c1sccc1NC(=O)CC1C(=O)NCCN1C(=O)Nc1ccc(C(F)(F)F)cc1 (centres undefined)	?	-17	-2%	?	-6%	?
Cc1ccsc1CN(C)C(=O)C(NC(=O)c1cccc(S(=O)(=O)N2CCOCC2)c1)C(C)C (centres undefined)	-15%	0	-8%	?	-2%	12µM*
COc1ccc(-c2cc3nc(C4CCN(C(=O)OC(C)(C)C)CC4)c(C(=O)Nc4cc(C)cc(C)c4)cn3n2)cc1	/	/	/	16µM*	/	?
Cc1ccc(-c2nc(S(=O)(=O)c3ccc(C)cc3)c(SCC(=O)NC3CCCCC3)o2)cc1	/	/	/	0%	/	6%
CCc1ccc(C(=O)N2CCN(c3ccc(NC(=O)c4ccco4)cc3)CC2)cc1	-1%	-12	9%	?	14%	?
CN1OC[C@@H]2CN(S(=O)(=O)c3ccccc3)[C@H](c3ccccc3Br)C[C@@H]21	/	19	5%	-26%	10%	-18%
COc1ccc(O)c(CN2CCN(CCc3ccccc3)C(CCO)C2)c1 (centres undefined)	-13%	1	0%	-4%	3%	-2%
CCn1c(C2CC(=O)N(c3cc(C)cc(C)c3)C2)nc2ccccc21 (centres undefined)	-9%	1	2%	?	-1%	?
c1ccc(CNc2ccnc(-c3cccnc3)n2)cc1	/	/	/	-24%	/	-27%
CCN1CCN(c2ncnc3c2cnn3-c2cccc(C)c2)CC1	/	/	/	?	/	23µM*
Cc1ccc(-n2ncc3c(N4CCN(C)CC4)ncnc32)cc1Cl	/	/	/	21µM*	/	?
COc1cccc(-c2ccc3ncnc(NCc4ccccc4)c3c2)c1	/	/	/	21µM*	/	?
COc1ccc(CNC(=O)c2c(C)oc3c2C(=O)c2ccccc2C3=O)cc1	-6%	37	-10%	10µM*	?	8.2µM*
CC(=O)c1ccc(NC(=O)Cn2cnc3nc4c(cc3c2=O)CC(C)CC4)cc1 (centres undefined)	/	/	/	-5%	/	-24%
CC(=NCCc1c(C)[nH]c2ccc(OC(F)(F)F)cc12)C1=C(O)CC(c2ccccc2)CC1=O (centres undefined)	?	-12	?	3.3µM*	?	4.6µM*
O=C(NNC(=O)c1ccc(Br)s1)c1cccc(Cl)c1	?	-16	-14%	?	0%	-8%
Cn1c(=O)c2c(nc(NCc3ccco3)n2Cc2ccccc2Cl)n(C)c1=O	?	-10	7%	2.1µM*	-1%	4.1µM*
Cc1ccc(NC(=O)Nc2ccc3nc(N4CCN(C)CC4)cc(C)c3c2)cc1C	/	/	/	4.6µM*	/	12µM*
CCOc1cc(/C=C/c2nc3ccccc3s2)ccc1OCC(=O)N1CCOCC1	23µM*	-21	-26%	21µM*	-26%	-83%
Cc1nnsc1NC(=O)OCc1ccc(Cl)cc1Cl	2%	51	-14%	?	-6%	-25%
CC(=O)N1c2ccc(S(=O)(=O)NCCC(=O)NC3CCCC(C)C3C)cc2CC1C (centres undefined)	9.2µM*	-52*	-1%	?	-1%	-45%
SMILES	ELG1 repair inh	IL1B secr inh	HT1080 IDH1KD tx	TDP1 cell noCPT	HT1080NT lethal	DT40 TDP1 CPT
CCc1cc(Br)ccc1NC(=S)NCCc1ccccc1	?	?	-8%	21µM*	-2%	?
CCNC(=O)C1(C)CCCN(CCOc2ccc(Cl)cc2)C1 (centres undefined)	/	-10	0%	?	13%	?
Cc1cc(-c2ccccc2)nc(-c2ccccc2)c1C	?	0	2%	-7%	2%	1%
CC(C)C(=O)Nc1ccc(COc2ccccc2CN(Cc2ccccc2)C(=O)OC(C)(C)C)cc1	/	-24	?	15µM*	-9%	15µM*
O=C1CCN(Cc2ccccc2)C=C1c1ccc(Cl)cc1	5%	-6	-4%	?	-3%	23µM*
O=C(COC(=O)c1cc(=O)[nH]c2ccccc12)NC(=O)c1ccccc1	4%	1	-20%	0%	7%	-2%
N#Cc1ccc(Oc2ncccn2)cc1	/	14	16%	-8%	15%	-18%
COC(=O)c1ccc(OCC(O)CN2CCN(CC(O)COc3ccc(C(=O)OC)cc3)CC2)cc1 (centres undefined)	?	-19	-1%	?	-6%	?
CCCOc1ccc(N2C(=O)CC(SC(=NC)Nc3ccc(F)cc3)C2=O)cc1 (centres undefined)	-10%	21	-23%	?	-12%	-20%
O=C(CSc1c2c(nc3cc(Cl)ccc13)CCCC2)N1CCN(c2ccccc2F)CC1	/	/	/	6.5µM*	/	10µM*
O=C(c1ccc(Cl)c(S(=O)(=O)N2CCCCCC2)c1)N1CCN(c2ccccn2)CC1	21µM*	?	-11%	?	?	?
O=C(O)Cn1nnc(-c2ccccc2)c1COc1ccccc1	/	8	3%	-6%	?	-1%
COc1ccc(CN2C(=O)C(O)(CC(=O)c3c(C)n[nH]c3C)c3ccccc32)cc1OC (centres undefined)	-19%	0	3%	?	1%	?
CCC(=O)N1c2ccc(S(=O)(=O)CCC(=O)N3CCN(c4ccc(F)cc4)CC3)cc2CC1C (centres undefined)	/	/	/	13µM*	/	15µM*
O=C(NCCn1cccn1)c1ccc(OC2CCN(CCc3ccccc3)CC2)cc1	14%	-81*	1%	-19%	-4%	13%
O=C(Cc1ccccc1F)Nc1cccc(S(=O)(=O)N2CCCCC2)c1	/	18	0%	21µM*	0%	?
Cc1ccc(OCc2cc(=O)n3ccsc3n2)c(NC(=O)c2ccco2)c1	/	/	/	2%	/	3%
c1ccc(CCN2CCN(c3ncnc4c3cnn4-c3ccccc3)CC2)cc1	?	-10	-1%	18µM*	2%	23µM*
CC1CN(C)C(C)CC1OC(=O)C(c1ccccc1)c1ccccc1 (centres undefined)	/	?	-10%	23µM*	-14%	?
COc1ccc(NS(=O)(=O)c2ccc(-c3coc(C)n3)cc2)c(OC)c1	?	16	?	-29%	?	23µM*
CC/C=C(\C(=O)N[C@@H]1C(=O)N2C(C(=O)OCOC(=O)C(C)(C)C)=C(COC(N)=O)CS[C@H]12)c1csc(N)n1	/	/	/	-10%	/	-3%

Source: PubChem BioAssay
